This is a sample that favours compounds with a hit; in the whole collection about 19% have one here.
DT40 TDP1 CPT – qHTS for Inhibitors of human tyrosyl-DNA phosphodiesterase 1 (TDP1): qHTS in cells in presence of CPT; 420,000 tested, 12% active; Potency, µM (top dose mostly 46.2 µM), inactives show at the top dose activity change, negative = growth inhibition, most hits filed as inhibitors; chicken DT40 Tdp1-/-;hTDP1 cells + 20 nM CPT, ATP luminescence, 48 h; also: potency is read from the fitted curve at half-maximal effect; nearly all actives have a fitted effect of over 55% in size
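Chicken DT40 Tdp1-/- cells stably complemented with human TDP1 were seeded at 400 cells/well in medium containing 20 nM camptothecin, exposed to pin-transferred compounds, and grown at 37 °C for at least 48 hr. Viability was read as ATP luminescence.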
IL-1B inflam inh – qHTS for Inhibitors of Inflammasome Signaling: IL-1-beta AlphaLISA Primary Screen; THP-1 LPS/ATP IL-1B secretion, AlphaLISA, 16 h; hits give low values; activity change, % at 57.5 µM; 360,000 tested, 4.7% active; AID 743279, 2014; in the data active = activity change below about -50%; inconclusive = mostly about -30% to -49%
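Secreted IL-1B measured by AlphaLISA bead assay after 16 h compound exposure of THP-1 cells; compounds (final up to 57.5 uM) added 1 h before LPS (250 ng/mL) and ATP (1.25 mM) stimulation; lower signal means less secretion.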
HT1080 IDH1KD tx – qHTS for induction of synthetic lethality in tumor cells producing 2HG: qHTS for the HT-1080-IDH1KD cell line | HT-1080 IDH1 knockdown viability, ATP luminescence, 48 h | Potency, µM (series often up to 46.1 µM), for the others: at the highest dose activity, negative = toxicity, actives largely listed as cytotoxic | 360,000 tested, 2% active;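 also: potency is read from the fitted curve at half-maximal effect; 0% = DMSO wells and -100% = cell-free medium wells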
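In this qHTS, HT-1080 cells depleted of IDH1 are exposed for 48 h at 37 °C to compound titrations. Toxicity is scored from CellTiter-Glo luminescence, with DMSO as full viability and medium alone as none.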
TDP1 cell noCPT – qHTS for Inhibitors of human tyrosyl-DNA phosphodiesterase 1 (TDP1): qHTS in cells in absence of CPT; DT40 Tdp1-/- hTDP1 cells, no CPT, ATP luminescence, 48 h; Potency, µM (doses to about 46.2 µM), without a hit: top-dose activity change, negative = growth inhibition, actives largely listed as inhibitors; 420,000 tested, 15% active; also: potency is read from the fitted curve at half-maximal effect; nearly all actives have a fitted effect of over 55% in size
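No-CPT arm: Tdp1-/-;hTDP1 DT40 cells (400/well) plus compounds, incubated ≥48 hr at 37 °C. Readout CellTiter-Glo luminescence.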
HT1080-NT tox – qHTS for induction of synthetic lethality in tumor cells producing 2HG: qHTS for the HT-1080-NT fibrosarcoma cell line. Potency, µM (top dose mostly 46.1 µM), for the others: at the highest dose activity, negative = less viability, usual class: cytotoxic. AID 686970, 2013. HT-1080-NT fibrosarcoma viability, CellTiter-Glo ATP luminescence, 48 h. 360,000 tested, 1.6% active;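 also: NT is the 2HG producing partner of a matched IDH1 knockdown line; potency is read from the fitted curve at half-maximal effect; 0% = DMSO-treated cells and -100% = media-only wells without cells; nearly all actives have a fitted effect of over 55% in size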
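Viability by CellTiter-Glo luminescence after 48 h compound exposure at 37C of HT-1080-NT cells (750/well, RPMI, 5% FBS). % activity scaled between DMSO wells and medium-only wells, then curve-fitted and categorized by curve class.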
An asterisk follows results filed as active; ? = inconclusive; nt = no result given; [ ] = another dose, or the depositor's remark. Unless noted, calls follow the shape of the dose curve; as a rule, active = well fitted curve in the direction sought with a large enough effect; inconclusive = small, poorly fitted or top-dose-only effect, or another doubt; inactive = no such curve, though single readings can be large; an effect the other way counts as inactive or inconclusive. Unless noted, % is scaled to controls: 0 for no effect and ±100 for the full control effect.

SMILES	DT40 TDP1 CPT	IL-1B inflam inh	HT1080 IDH1KD tx	TDP1 cell noCPT	HT1080-NT tox
Cc1noc(C)c1C(=O)N1CCC[C@@]2(CCN(CC(C)C)C2)C1	-9%	nt	nt	-13%	nt
CC(/C=N/NC(=O)c1cc(-c2ccncc2)nc2ccccc12)=C\c1ccco1	2.6µM*	10	1µM*	3.7µM*	0.89µM*
COc1ccc(C)cc1NC(=O)CN1CCN(CC(=O)Nc2ccccc2F)CC1	23µM*	-23	-5%	15µM*	0%
CC(O)C1C=CC=CC(=O)OC2CC3OC4C5OC5(C)C(O)CC4(COC(=O)C(O)C(C)CCO1)C2(C)C31CO1 (stereo not drawn)	0.13µM*	-100*	nt	0.15µM*	?
Cc1cccc(C)c1NC(=O)CN1CCCC1=O	-2%	nt	nt	-8%	nt
CCC1CCCCN1P(=O)(c1ccc(C)o1)C(C)(C)C (stereo not drawn)	-25%	3	5%	-13%	9%
Cc1ccc2c(c1)C1CN(C)CCC1N2C(=O)c1cccnc1Cl (stereo not drawn)	-14%	40	4%	-22%	2%
C=CCN1C(=O)NC(=O)/C(=C/c2ccc(OC)c(CSc3ccccn3)c2)C1=O	?	19	0%	?	-1%
CCOP(=O)(CN(CC)CCNP(=O)(OCC)OCC)OCC	-4%	17	21%	-9%	18%
CN1Cc2ccccc2-n2nncc2C1	-9%	11	1%	1%	7%
CC1=CC(C)CC(C)OC(=O)CC(c2ccc(O)cc2)NC(=O)C(Cc2c(Br)[nH]c3ccccc23)N(C)C(=O)C(C)NC(=O)C(C)C1 (stereo not drawn)	0.026µM*	-4	0.052µM*	0.015µM*	1.3µM*
COc1cc2c(c(OC)c1OC)-c1ccc(OC)c(=O)cc1C(NC(C)=O)CC2 (stereo not drawn)	0.018µM*	164	?	0.0092µM*	0.015µM*
O=C(CN1CCCC1=O)Nc1ccccc1	-6%	-4	-3%[9.24 µM]	11%	12%
CCC(=O)O[C@]1(c2ccccc2)CCN(C)C[C@H]1C	6%	nt	nt	-29%	nt
CCc1ccc(-c2nc(CN3CCCC(C(=O)NCc4ccc(C)cc4)C3)c(C)o2)cc1 (stereo not drawn)	8.2µM*	nt	nt	5.8µM*	nt
COc1ccc(C(=O)C2CCCN(Cc3ccc(C)s3)C2)c(OC)c1 (stereo not drawn)	?	6	-17%	21µM*	-23%
CC(C)(C)c1ccc(O)cc1	4%	nt	nt	1%	nt
O=C(c1ccccc1)c1ccc2nc(N3CCN(c4ccc(F)cc4)CC3)c3nncn3c2c1	7.3µM*	nt	nt	8.2µM*	nt
CC(C(=O)O)N(C(=O)c1ccccc1)c1ccc(F)c(Cl)c1 (stereo not drawn)	15%	37	-1%	-10%	-4%
CCCCn1c(O)c(C(=O)/C=C/c2ccc3c(c2)OCO3)c(=O)[nH]c1=O	?	-73*	-2%	?	-3%
CCN(CC)c1ccc(CN(C)CCc2ccc(OC)c(OC)c2)cc1	23µM*	-12	-27%	?	-3%
COC(=O)C1=C(c2cccc(OCc3ccccc3)c2)C[C@@H]2CC[C@H]1N2C(=O)NCc1ccc([N+](=O)[O-])cc1	18µM*	?	-14%	23µM*	12%
CCOC(=O)c1ccccc1N	8%	-3	nt	-6%	nt
CCC1(C)CC(=O)NC(=O)C1	0%[21.1 µM]	nt	nt	4%[21.1 µM]	nt
COC(=O)C1=C(c2ccc(C(C)=O)cc2)C[C@@H]2CC[C@H]1N2C(=O)N1CCCCC1	21µM*	-1	4%	16µM*	3%
SMILES	DT40 TDP1 CPT	IL-1B inflam inh	HT1080 IDH1KD tx	TDP1 cell noCPT	HT1080-NT tox
CCCCn1c(=O)c(C(=O)NCc2ccccc2Cl)c(O)c2ccccc21	?	33	2%	?	5%
Cc1cccc(-n2nc(C)c3c2NC(=O)CSC3c2ccccc2Cl)c1 (stereo not drawn)	?	nt	nt	21µM*	nt
N#CC(C#N)=Cc1ccc(C=C(C#N)C#N)cc1	3.7µM*	-83*	23µM*	4.6µM*	?
COc1ccc(CCNC(C)CCc2ccc(OC)cc2)cc1 (stereo not drawn)	?	-64*	-26%	?	?
COc1cc(CCN)ccc1O	8%	17	-1%	-6%	14%
Cc1ccc(-n2cc(CNC(C)Cc3cnccn3)c(-c3cccc(C)c3)n2)cc1 (stereo not drawn)	13µM*	-76*	?	12µM*	?
CCOC(=O)C1(CCOc2ccccc2)CCN(C(C)CSC)CC1 (stereo not drawn)	?	12	-4%	?	-15%
O=C(NCc1cccnc1)c1ccc(-c2ccc(F)c(F)c2)c2ccoc12	5.8µM*	-2	?	4.6µM*	?
COc1cc2c(c(OC)c1OC)-c1ccc(O)c(=O)cc1C(NC(C)=O)CC2 (stereo not drawn)	0.026µM*	66	0.041µM*	0.065µM*	0.0052µM*
CN(C)C(=O)Oc1ccc(OC(=O)c2ccccc2)cc1	-19%	-12	?	-18%	5%
O=C(N/N=C/c1c(O)n(CCC2=CCCCC2)c(=O)[nH]c1=O)c1ccccc1	?	41	?	21µM*	-25%
CCC(=O)OC1(c2ccccc2)CCN(C)CC1	-11%[92.5 µM]	nt	nt	-5%[92.5 µM]	nt
CCOC(=O)c1ccc(NC(=O)c2cccn(Cc3ccc(C)cc3)c2=O)cc1	?	nt	nt	-26%	nt
NC(CP(=O)(O)O)C(=O)O (stereo not drawn)	-2%	nt	nt	-4%	nt
O=C(CN1CCN(S(=O)(=O)c2cc(Br)ccc2Br)CC1)NCc1ccccc1Cl	?	-18	-25%	?	-9%
NC(=O)c1c(Br)n(C2OC(CO)C(O)C2O)c2ncnc(N)c12 (stereo not drawn)	2.1µM*	-76*	7.3µM*	1.8µM*	?
CCOCCSc1nc2c(c(-c3cccs3)c1C#N)CC/C2=C/c1cccs1	?	15	-38%	?	-16%
COC(=O)c1cn(Cc2ccc(F)cc2)c2ccccc12	?	3	?	-25%	-21%
CN1CCN(S(=O)(=O)c2ccc(Cl)nc2)CC1	11%	28	24%	-1%	19%
CC(C)CCn1c(=O)c(C(=O)NCc2ccco2)c(O)c2ccccc21	?	-4	16%	9.2µM*	22%
